Screens: PubChem, National Center for Advancing Translational Sciences (NCATS)
Only some compounds are listed: those with a hit (about 14% of all), similar ones and a draw of the others.
HCMV antiviral: human cytomegalovirus inhibition; activity change, negative = inhibition, % at 57.5 µM; HFF cells, HCMV-luciferase reporter, 72 h; stronger effect = lower value; AID 1259415; actives 4.5% (n = 410,000); in the data active means activity change below about -60%; inconclusive means no clear call, values can overlap the other calls; inactive means above about -39%
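Human foreskin fibroblasts infected with luciferase-reporter HCMV at MOI 1 PFU/cell, compounds at two doses. Luciferase measured 72 h post infection; normalized to buffer-only basal and Salinomycin (10uM) controls.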
Pf growth 48h: P. falciparum growth inhibition at 48 hours (one generation); P. falciparum luciferase growth in erythrocytes, 48 h; Potency, µM (titrated, usually from 28.7 µM), without a hit: at the highest dose activity change, negative = inhibition, hits mostly inhibitors; actives 5.9% (n = 310,000); AID 504832; further: potency means the concentration at half of the fitted maximal effect
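Cell-based growth assay: transgenic P. falciparum expressing firefly luciferase, cultured in red cells within RPMI 1640 containing 0.5% w/v Albumax, 24 mM bicarbonate and gentamycin. A drop in luciferase activity indicates inhibition.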
Pf growth 96h: P. falciparum growth inhibition at 96 hour, primary screen for plastid delayed-death inhibitors; P. falciparum luciferase reporter growth, 96 h; Potency, µM (top dose mostly 28.7 µM), without a hit: at the highest dose activity change, negative = inhibition, most hits filed as inhibitors; actives 6.9% (n = 320,000); further: potency means the concentration at half of the fitted maximal effect
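P. falciparum expressing integrated firefly luciferase, in erythrocytes at 2% hematocrit, 0.05% parasitemia, incubated with compounds 96 h at 37 C, 5% CO2. Growth inhibition read as loss of luminescence; two-generation exposure targets delayed-death apicoplast inhibitors.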
Giardia FBPA inh: blocks Giardia fructose-bisphosphate aldolase activity | AID 2451 | purified Giardia FBPA | actives 0.71% (n = 290,000) | A8B2U2 | Potency, µM (doses to about 59.6 µM), without a hit: at the highest dose activity, negative = inhibition, hits mostly inhibitors; further: potency means the concentration at half of the fitted maximal effect; nearly all actives have a fitted effect of over 55% in size
Target sequence (A8B2U2 whole entry, looked up): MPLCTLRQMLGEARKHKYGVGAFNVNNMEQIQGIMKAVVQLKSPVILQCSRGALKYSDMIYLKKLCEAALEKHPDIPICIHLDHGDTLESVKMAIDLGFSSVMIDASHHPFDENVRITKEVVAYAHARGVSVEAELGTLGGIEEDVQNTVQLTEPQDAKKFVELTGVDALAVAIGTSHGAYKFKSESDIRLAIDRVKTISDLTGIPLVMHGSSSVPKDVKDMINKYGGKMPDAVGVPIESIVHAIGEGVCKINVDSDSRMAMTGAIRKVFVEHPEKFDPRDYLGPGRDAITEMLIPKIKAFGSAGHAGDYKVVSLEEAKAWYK
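Giardia FBPA (40 nM reagent) was preincubated 10 min at RT with compound (up to 57.5 uM final), then substrate plus GAPDH/TPI/NAD/arsenate coupling system with diaphorase/resazurin was added; resorufin fluorescence (525/598 nm) was read after 20 min.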
Sm TGR inh: inhibitors of Schistosoma mansoni thioredoxin glutathione reductase | Q962Y6 | purified TGR, DTNB reduction, TNB absorbance 405 nm | Potency, µM (series often up to 114 µM), for the others: top-dose activity change, negative = inhibition, most hits filed as inhibitors | actives 3% (n = 360,000); further: potency means the concentration at half of the fitted maximal effect; nearly all actives have a fitted effect of over 60% in size
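TGR 20 nM + NADPH 100 uM (dispensed conc.), cpd preinc 15 min RT; start with NADPH (500 uM addition) then DTNB (15 mM addition). Kinetic TNB absorbance, 405 nm filter. Four-parameter Hill fit across titration.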
Starred values were filed as active, the others as inactive; i = inactive; ? = inconclusive; . = no result shown; [ ] = another dose, or the depositor's remark. Unless noted, the call rests on the fitted dose curve; in most records, active means well fitted curve in the direction sought with a large enough effect; inconclusive means small, poorly fitted or top-dose-only effect, or another doubt; inactive means no such curve, though single readings can be large; an effect the other way counts as inactive or inconclusive. On the % scale 0 is the no-effect control and ±100 the full control effect.

SMILES	HCMV antiviral	Pf growth 48h	Pf growth 96h	Giardia FBPA inh	Sm TGR inh
CN(C)S(=O)(=O)c1cccc(C(=O)NC2CCSc3ccccc32)c1 (centres undefined)	-11	?	12µM*	.	-5%
CC1(C)Cc2cccc(OCC(O)CN3CCN(c4ccccn4)CC3)c2O1 (centres undefined)	-27	12µM*	?	2%	-1%
CC1(c2nnnn2C2CCCCC2)CCC(=O)N1Cc1ccc2c(c1)OCO2 (centres undefined)	-5	.	.	.	.
O=C(c1ccc(N2CCC3(CC2)OCCO3)c([N+](=O)[O-])c1)N1CCOCC1	6	41%	0%	-4%	1%
O=C(CSc1nnc(-c2ccc(F)cc2)c2ccccc12)Nc1cccc(Cl)c1	-3	?	-34%	1%	-6%
NNC(=O)c1cc2sccc2s1	-26	?	39%	-7%	-1%
COc1cc(CN2CCN(Cc3ccc4cc(F)ccc4n3)CC2CCO)cc(OC)c1 (centres undefined)	24	1%	?	?	40µM*
CCCCCC(=O)NC(NC(=S)N1CCOCC1)C(Cl)(Cl)Cl (centres undefined)	-5	8.3µM*	-3%	0%	-1%
CCOc1cccc(C(=O)Nc2cccc(C(C)=O)c2)c1	54	120%	3.3µM*	-1%	-7%
O=C(Nc1ccccc1N1CCCCC1)c1cc(S(=O)(=O)N2CCOCC2)ccc1F	-20	10µM*	0%	.	0%
CN(CC(=O)Nc1ccc(Cl)cc1)CC(=O)Nc1sc2c(c1C(N)=O)CCC2	18	.	.	.	.
CC[C@H](C)[C@H](NC(=O)[C@H](Cc1ccc(O)cc1)NC(=O)[C@@H](NC(=O)[C@H](CCCN=C(N)N)NC(=O)[C@@H](N)CC(=O)O)C(C)C)C(=O)N[C@@H](Cc1cnc[nH]1)C(=O)N1CCC[C@H]1C(=O)O	.	.	.	-4%	.
Cc1ccc(NC(=O)CCC(=O)N2Cc3ccccc3Oc3ncccc32)cc1F	2	.	.	.	-6%
NC(=O)c1cc2cc(Cl)ccc2o/c1=N/NC(=O)c1cccs1	-8	76%	0%	1%	0%
COc1cc(C(=O)Nc2ccc(C(=O)c3cccs3)cc2)cc(OC)c1OC	-33	?	9.3µM*	-5%	-11%
CCOc1ccccc1C(=O)Nc1ccc2nc(N(CC)CC)cc(C)c2c1	-24	.	.	.	3%
O=C(N/N=C/C=C/c1ccc([N+](=O)[O-])cc1)C1COc2ccccc2O1 (centres undefined)	-4	11%	12µM*	-1%	-10%
CC1CC(C)CN(S(=O)(=O)c2ccc(NC(=O)C3CSC4(C)CCC(=O)N34)cc2)C1 (centres undefined)	-21	?	9.3µM*	.	1%
CC1Cc2cc(/C(O)=C3/C(=O)C(=O)N(CCCn4ccnc4)C3c3ccco3)ccc2O1 (centres undefined)	-35	226%	0.21µM*	-9%	-34%
Cc1cc(C(=O)COC(=O)c2ccc(O)cc2O)c(C)n1-c1ccc(OC(F)F)cc1	-63*	9.3µM*	?	.	-11%
Cc1ccc(Cl)cc1NC(=O)c1ccc(CSc2nnnn2C)cc1	-61*	1%	.	-2%	-29%
CN1C[C@H](CNC(=O)OCc2ccccc2)C[C@H]2c3cccc4c3c(cn4C)C[C@@H]21	.	.	.	0%	.
COc1ccccc1NS(=O)(=O)c1ccc(Cl)c(NC(=O)c2sc3cc(Cl)ccc3c2Cl)c1	-24	-29%	-7%	4%	-3%
CCCCCCCCC(=O)NC(NC(=S)N1CCOCC1)C(Cl)(Cl)Cl (centres undefined)	-33	?	?	-1%	-9%
COc1ccc2cc3c(N)nn(C(=O)c4ccc(OC)c(OC)c4)c3nc2c1	-38	-12%	-1%	.	2%
Cn1nc(C(=O)OCc2ccc(F)cc2)c2ccccc2c1=O	-23	142%	26%	6%	-1%
CC1CCc2c(sc3nc(SCC(=O)O)n(-c4ccccc4)c(=O)c23)C1 (centres undefined)	-12	-16%	?	29%	-4%
